What follows are sequences tested against FTL (assay: pooled miR-30 sensor sort-seq; sequence = guide strand). Conditions: shRNA.
TTGATGTCCTGGAAGAGAGCGC showed a sensor-assay potency score (higher = more potent) of -0.331. Sequence TTCCAGAGCCACATCATCGCGG has a sensor-assay potency score (higher = more potent) of -0.592. Sequence TTGATAAGCTTCACTTCCTCAT has a sensor-assay potency score (higher = more potent) of -0.312. Sequence TCTAGGAAGTGAGTCTCCAGGA has a sensor-assay potency score (higher = more potent) of -0.902. For TTTCGAAGAGATACTCGCCCAG, the sensor-assay potency score (higher = more potent) was -0.301. With TTCAGCTGGCTTCTTGATGTCC the sensor-assay potency score (higher = more potent) was -0.855. ATCTAGGAAGTGAGTCTCCAGG showed a sensor-assay potency score (higher = more potent) of -1.73. Work on TTCGAAGAGATACTCGCCCAGC yielded a sensor-assay potency score (higher = more potent) of -0.73. For ATGAAGATCCAAAAGGGCCTGG, the sensor-assay potency score (higher = more potent) was -0.154. With TTCAGGAGACGCTCGTAGCCCT the sensor-assay potency score (higher = more potent) was -0.927. Sequence TTGACCAGGCTGTTGACGGCTG has a sensor-assay potency score (higher = more potent) of -0.48. TCTTGATAAGCTTCACTTCCTC was tested, and the sensor-assay potency score (higher = more potent) was -0.871. TTTTTCTCCAGGGCCATGGCAG showed a sensor-assay potency score (higher = more potent) of -1.05. For TAAGCTTCACTTCCTCATCTAG, the sensor-assay potency score (higher = more potent) was -0.516. TCGCGGTCGAAATAGAAGCCCA gave a sensor-assay potency score (higher = more potent) of -1.25. TTCTCCTCGGCCAATTCGCGGA showed a sensor-assay potency score (higher = more potent) of -1.13. With TCCAGAGCCACATCATCGCGGT the sensor-assay potency score (higher = more potent) was -0.991. Sequence TACCCCACTCATCTTCAGCTGG has a sensor-assay potency score (higher = more potent) of -0.815. TTCACTTCCTCATCTAGGAAGT was tested, and the sensor-assay potency score (higher = more potent) was -0.832. In the case of TTGCATCTTCAGGAGACGCTCG, the sensor-assay potency score (higher = more potent) is reported as -0.127. Sequence TTTTACCCCACTCATCTTCAGC has a sensor-assay potency score (higher = more potent) of -1.2. In the case of TAGGAAGTGAGTCTCCAGGAAG, the sensor-assay potency score (higher = more potent) is reported as -1.72. TTTGCATCTTCAGGAGACGCTC gave a sensor-assay potency score (higher = more potent) of -0.792.

— the OligoGym collection
Further: reference of the scale not given here.
